# Measured values from PubChem BioAssay AID1508601 (ICCB-Longwood Screening Facility, Harvard Medical School, 2020).
# About 85 (1%) of roughly 5,700 compounds were called active. The sample holds actives, similar compounds and a random draw of the others, so the mix is not that of the screen. Rule as the data show it: active = p53-positive nuclei above about 36% (passing the limit was not always enough); inactive = the rest.
# How the values were obtained:
# [1] = nuclear p53 accumulation, HPV+ cells – imaging, p53-positive nuclei imaging, 24 h, 48 h (AID 1508601); conditions: 24/48 h
# [2] = molecular target: Cellular tumor antigen p53 (Homo sapiens) (UniProt P04637); assay: as above; conditions: 24/48 h, stronger effect = higher value
# Chain of Cellular tumor antigen p53 (Homo sapiens) (P04637 whole entry, looked up): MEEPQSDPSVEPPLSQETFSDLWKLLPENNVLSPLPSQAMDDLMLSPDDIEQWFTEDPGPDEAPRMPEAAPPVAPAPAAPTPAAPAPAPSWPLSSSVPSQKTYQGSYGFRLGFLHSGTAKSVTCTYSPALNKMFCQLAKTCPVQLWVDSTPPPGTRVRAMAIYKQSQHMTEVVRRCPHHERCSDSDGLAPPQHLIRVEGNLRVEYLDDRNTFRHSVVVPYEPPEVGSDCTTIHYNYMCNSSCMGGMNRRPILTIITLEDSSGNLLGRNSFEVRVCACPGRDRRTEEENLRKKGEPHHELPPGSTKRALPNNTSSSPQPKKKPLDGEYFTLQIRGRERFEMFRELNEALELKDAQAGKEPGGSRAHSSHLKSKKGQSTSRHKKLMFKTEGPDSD
# [3] = measured here: cell number at 24 h, Library stock concentration: 3.33 mM
# [4] = measured here: cell number at 48 h, Library stock concentration: 3.33 mM
# [5] = Library stock concentration: 3.33 mM
# [6] = measured here: p53 positive nuclei at 24 h, Library stock concentration: 3.33 mM
structure (smiles),measurement,setting,value
CCCCCCCCCCCC[N+](C)(C)CCOc1ccccc1,"nuclei count, normalised",[1]; [3],115%
same,"nuclei count, normalised",[1]; [4],110%
same,"p53-positive nuclei, normalised",[2]; [5],-0.174% (inactive)
same,"p53-positive nuclei, normalised",[2]; [6],-0.284%
CCCCC/C=C\C/C=C\C/C=C\C/C=C\CCCCOC(CO)CO,"nuclei count, normalised","[1]; measured here: cell number at 24 h, concentration not given here",104%
same,"nuclei count, normalised","[1]; measured here: cell number at 48 h, concentration not given here",111%
same,"p53-positive nuclei, normalised",[2]; concentration not given here,0.099% (inactive)
same,"p53-positive nuclei, normalised","[2]; measured here: p53 positive nuclei at 24 h, concentration not given here",0.34%
CC=C(C)C(=O)NC(c1ccccc1)C(O)C(=O)OC1C[C@@]2(O)C(OC(=O)c3ccccc3)[C@@H]3[C@]4(OC(C)=O)COC4CC(O)[C@@]3(C)C(=O)C(OC(C)=O)C(=C1C)C2(C)C (some centres not stated),"nuclei count, normalised",[1]; [3],33.5%
same,"nuclei count, normalised",[1]; [4],28.1%
same,"p53-positive nuclei, normalised",[2]; [5],1.63% (inactive)
same,"p53-positive nuclei, normalised",[2]; [6],-0.0935%
OC1CN2CCC(O)[C@H]2C(O)C1O (some centres not stated),"nuclei count, normalised","[1]; measured here: cell number at 24 h, Library stock concentration: 500 nM",98.9%
same,"nuclei count, normalised","[1]; measured here: cell number at 24 h, Library stock concentration: 1.5 uM",116%
same,"nuclei count, normalised","[1]; measured here: cell number at 24 h, Library stock concentration: 4.6 uM",110%
same,"nuclei count, normalised","[1]; measured here: cell number at 24 h, Library stock concentration: 13.7 uM",107%
same,"nuclei count, normalised","[1]; measured here: cell number at 24 h, Library stock concentration: 41 uM",109%
same,"nuclei count, normalised","[1]; measured here: cell number at 24 h, Library stock concentration: 123 uM",108%
same,"nuclei count, normalised","[1]; measured here: cell number at 24 h, Library stock concentration: 370 uM",107%
same,"nuclei count, normalised","[1]; measured here: cell number at 24 h, Library stock concentration: 1.111 mM",107%
same,"nuclei count, normalised","[1]; measured here: cell number at 24 h, Library stock concentration: 3.333 mM",105%
same,"nuclei count, normalised","[1]; measured here: cell number at 24 h, Library stock concentration: 10 mM",105%
same,"nuclei count, normalised","[1]; measured here: cell number at 48 h, Library stock concentration: 500 nM",102%
same,"nuclei count, normalised","[1]; measured here: cell number at 48 h, Library stock concentration: 1.5 uM",111%
same,"nuclei count, normalised","[1]; measured here: cell number at 48 h, Library stock concentration: 4.6 uM",108%
same,"nuclei count, normalised","[1]; measured here: cell number at 48 h, Library stock concentration: 13.7 uM",105%
same,"nuclei count, normalised","[1]; measured here: cell number at 48 h, Library stock concentration: 41 uM",110%
same,"nuclei count, normalised","[1]; measured here: cell number at 48 h, Library stock concentration: 123 uM",108%
same,"nuclei count, normalised","[1]; measured here: cell number at 48 h, Library stock concentration: 370 uM",106%
same,"nuclei count, normalised","[1]; measured here: cell number at 48 h, Library stock concentration: 1.111 mM",102%
same,"nuclei count, normalised","[1]; measured here: cell number at 48 h, Library stock concentration: 3.333 mM",106%
same,"nuclei count, normalised","[1]; measured here: cell number at 48 h, Library stock concentration: 10 mM",104%
same,"p53-positive nuclei, normalised",[2]; Library stock concentration: 500 nM,-0.0904% (inactive)
same,"p53-positive nuclei, normalised",[2]; Library stock concentration: 1.5 uM,0.192% (inactive)
same,"p53-positive nuclei, normalised",[2]; Library stock concentration: 4.6 uM,0.0933% (inactive)
same,"p53-positive nuclei, normalised",[2]; Library stock concentration: 13.7 uM,-0.133% (inactive)
same,"p53-positive nuclei, normalised",[2]; Library stock concentration: 41 uM,-0.107% (inactive)
same,"p53-positive nuclei, normalised",[2]; Library stock concentration: 123 uM,0.0873% (inactive)
same,"p53-positive nuclei, normalised",[2]; Library stock concentration: 370 uM,0.261% (inactive)
same,"p53-positive nuclei, normalised",[2]; Library stock concentration: 1.111 mM,-0.0118% (inactive)
same,"p53-positive nuclei, normalised",[2]; Library stock concentration: 3.333 mM,0.175% (inactive)
same,"p53-positive nuclei, normalised",[2]; Library stock concentration: 10 mM,-0.135% (inactive)
same,"p53-positive nuclei, normalised","[2]; measured here: p53 positive nuclei at 24 h, Library stock concentration: 500 nM",-0.068%
same,"p53-positive nuclei, normalised","[2]; measured here: p53 positive nuclei at 24 h, Library stock concentration: 1.5 uM",0.213%
same,"p53-positive nuclei, normalised","[2]; measured here: p53 positive nuclei at 24 h, Library stock concentration: 4.6 uM",-0.135%
same,"p53-positive nuclei, normalised","[2]; measured here: p53 positive nuclei at 24 h, Library stock concentration: 13.7 uM",-0.189%
same,"p53-positive nuclei, normalised","[2]; measured here: p53 positive nuclei at 24 h, Library stock concentration: 41 uM",0.0835%
same,"p53-positive nuclei, normalised","[2]; measured here: p53 positive nuclei at 24 h, Library stock concentration: 123 uM",0.197%
same,"p53-positive nuclei, normalised","[2]; measured here: p53 positive nuclei at 24 h, Library stock concentration: 370 uM",0.0352%
same,"p53-positive nuclei, normalised","[2]; measured here: p53 positive nuclei at 24 h, Library stock concentration: 1.111 mM",-0.189%
same,"p53-positive nuclei, normalised","[2]; measured here: p53 positive nuclei at 24 h, Library stock concentration: 3.333 mM",-0.0741%
same,"p53-positive nuclei, normalised","[2]; measured here: p53 positive nuclei at 24 h, Library stock concentration: 10 mM",0.108%
